# Measured values as given in PubChem BioAssay.
# Activity calls are given as the source filed them.
# Experiments:
# [1] = test system: Plasmodium falciparum Sir2 (PF13_0152, Sir2A); assay: Plasmodium falciparum Sir2A binding compounds – biochemical, small-molecule microarray, 635 nm fluorescence, primary screen (AID 1098); conditions: fluorescence 635 nm, higher = more signal;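 further: score merges spot fluorescence intensity with its signal-to-noise ratio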
# [2] = probe aDKK1 binding to arrayed compounds – biochemical, biotinylated probe, 635/667 nm fluorescence, primary screen (AID 1099); conditions: small-molecule microarray, higher = more signal;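 further: score merges 667nm spot fluorescence with signal to noise across triplicate slides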
# [3] = probe aCHRDL2 binding to arrayed compounds – biochemical, biotinylated probe, 635/667 nm fluorescence, primary screen (AID 1100); conditions: small-molecule microarray, higher = more signal
# [4] = change in splice reporter luminescence, either direction, cell-based, HEK293, spliceosome inhibition project, primary screen (AID 1101); conditions: HEK293 splicing luciferase reporter, 24 h, higher = more signal, called active from +8 up or from −8 down;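 further: HEK293 cells carrying a splicing-competent luciferase reporter gene; test concentration not given here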
# [5] = target: Fibroblast growth factor 10 (Homo sapiens) (UniProt O15520); assay: compounds binding fibroblast growth factor 10 – biochemical, small-molecule microarray, 635 nm fluorescence, primary screen (AID 1102); conditions: FGF10 binding, fluorescence 635 nm, higher = more signal
# Sequence of Fibroblast growth factor 10 (Homo sapiens) (O15520 whole entry, looked up): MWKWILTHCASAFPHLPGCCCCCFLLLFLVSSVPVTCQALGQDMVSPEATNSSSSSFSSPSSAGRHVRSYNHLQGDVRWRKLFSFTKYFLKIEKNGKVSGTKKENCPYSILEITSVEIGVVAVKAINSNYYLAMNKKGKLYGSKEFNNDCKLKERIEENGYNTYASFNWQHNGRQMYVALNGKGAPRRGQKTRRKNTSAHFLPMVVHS
# [6] = test system: glycogen synthase kinase-3 (GSK3A per assay name; protocol says GSK3B); assay: compounds binding glycogen synthase kinase-3 – biochemical, small-molecule microarray, 635 nm fluorescence, GSK3A, primary screen (AID 1103); conditions: fluorescence 635 nm, higher = more signal; further: the record names both GSK3A and GSK3B
# [7] = target: Epidermal growth factor receptor (Homo sapiens) (UniProt P00533); assay: compounds binding epidermal growth factor receptor – biochemical, small-molecule microarray, 635 nm fluorescence, primary screen (AID 1104); conditions: EGFR binding, higher = more signal;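 further: score merges 667 nm emission intensity with spot signal to noise over triplicate slides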
# Sequence of Epidermal growth factor receptor (Homo sapiens) (P00533 whole entry, looked up): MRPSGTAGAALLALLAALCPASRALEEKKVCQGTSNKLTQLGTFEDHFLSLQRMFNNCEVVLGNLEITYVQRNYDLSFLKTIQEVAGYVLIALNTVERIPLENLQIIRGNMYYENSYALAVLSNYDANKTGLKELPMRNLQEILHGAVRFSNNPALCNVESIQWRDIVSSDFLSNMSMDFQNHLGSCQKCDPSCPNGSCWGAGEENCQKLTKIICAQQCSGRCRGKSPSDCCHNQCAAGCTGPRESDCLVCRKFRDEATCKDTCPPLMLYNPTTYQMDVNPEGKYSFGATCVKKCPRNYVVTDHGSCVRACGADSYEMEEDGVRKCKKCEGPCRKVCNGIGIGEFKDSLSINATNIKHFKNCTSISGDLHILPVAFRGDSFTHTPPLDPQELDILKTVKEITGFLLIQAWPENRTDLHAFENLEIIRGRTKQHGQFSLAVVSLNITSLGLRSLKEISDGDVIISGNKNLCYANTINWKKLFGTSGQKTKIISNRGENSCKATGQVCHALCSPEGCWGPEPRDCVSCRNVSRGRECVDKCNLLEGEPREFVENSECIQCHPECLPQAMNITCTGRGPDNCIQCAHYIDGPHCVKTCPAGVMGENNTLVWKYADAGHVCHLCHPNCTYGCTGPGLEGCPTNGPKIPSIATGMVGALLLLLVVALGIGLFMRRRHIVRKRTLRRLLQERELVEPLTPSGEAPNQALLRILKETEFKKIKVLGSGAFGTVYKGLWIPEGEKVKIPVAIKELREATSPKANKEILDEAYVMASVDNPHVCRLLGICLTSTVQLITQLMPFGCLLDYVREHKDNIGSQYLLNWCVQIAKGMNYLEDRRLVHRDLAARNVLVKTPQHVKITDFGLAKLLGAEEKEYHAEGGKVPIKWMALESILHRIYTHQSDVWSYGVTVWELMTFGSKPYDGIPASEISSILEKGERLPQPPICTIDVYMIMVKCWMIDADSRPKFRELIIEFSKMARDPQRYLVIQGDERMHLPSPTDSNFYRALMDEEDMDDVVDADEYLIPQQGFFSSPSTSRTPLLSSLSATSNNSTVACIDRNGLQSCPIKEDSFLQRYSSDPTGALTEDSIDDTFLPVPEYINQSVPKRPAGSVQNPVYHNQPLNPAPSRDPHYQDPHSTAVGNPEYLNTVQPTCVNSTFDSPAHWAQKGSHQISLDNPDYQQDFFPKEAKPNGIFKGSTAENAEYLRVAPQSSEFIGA
# [8] = target: Follistatin-related protein 3 (Homo sapiens) (UniProt O95633); assay: compounds binding follistatin-related protein 3 – biochemical, small-molecule microarray, 635 nm fluorescence, primary screen (AID 1105); conditions: FSTL3 binding, higher = more signal;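 further: score merges emission near 667 nm and signal to noise per printed spot across three slides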
# Sequence of Follistatin-related protein 3 (Homo sapiens) (O95633 whole entry, looked up): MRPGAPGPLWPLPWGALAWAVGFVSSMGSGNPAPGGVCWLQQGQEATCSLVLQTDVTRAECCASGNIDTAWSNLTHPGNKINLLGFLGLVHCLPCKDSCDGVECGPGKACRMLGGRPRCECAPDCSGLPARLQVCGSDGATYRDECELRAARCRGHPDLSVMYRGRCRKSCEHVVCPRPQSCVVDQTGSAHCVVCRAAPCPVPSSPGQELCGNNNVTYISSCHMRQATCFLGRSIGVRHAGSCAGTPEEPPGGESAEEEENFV
# [9] = target: Dickkopf-related protein 1 (Homo sapiens) (UniProt O94907); assay: small molecules binding DKK1 protein – biochemical, small-molecule microarray, 635 nm fluorescence scan, primary screen (AID 1106); conditions: higher = more signal;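 further: score merges emission near 667 nm with signal to noise over three replicate slides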
# Sequence of Dickkopf-related protein 1 (Homo sapiens) (O94907 whole entry, looked up): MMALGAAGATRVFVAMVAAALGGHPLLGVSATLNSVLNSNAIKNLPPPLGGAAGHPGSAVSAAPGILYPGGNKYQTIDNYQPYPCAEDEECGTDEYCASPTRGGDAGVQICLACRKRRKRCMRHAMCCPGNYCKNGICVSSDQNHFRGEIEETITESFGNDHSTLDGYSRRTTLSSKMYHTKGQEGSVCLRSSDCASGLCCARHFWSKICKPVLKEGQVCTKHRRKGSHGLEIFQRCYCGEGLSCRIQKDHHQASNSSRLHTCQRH
# [10] = test system: Inhibin beta A chain (activin A); assay: small molecules binding activin A – biochemical, small-molecule microarray, 635 nm fluorescence scan, primary screen (AID 1107); conditions: INHBA, higher = more signal;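 further: mouse activin A protein probed at 4.33 µg/mL on printed slides; score merges bound-protein fluorescence near 667 nm with spot signal-to-noise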
# [11] = test system: Human papillomavirus type 1a protein E7 (residues 44-93); assay: small molecules binding HPV E7 44-93 – biochemical, small-molecule microarray, residues 44-93, 635 nm fluorescence, primary screen (AID 1108); conditions: fluorescence 635 nm, higher = more signal;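 further: E7 fragment applied at 1 µg/mL in TBST for 1 h at 4 C; score combines spot fluorescence with its signal to noise ratio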
# [12] = hepatitis C replication reporter changes, two-sided – Huh7 cells, luciferase reporter, HCV replication inhibitor project, primary screen (AID 1109); conditions: Huh7 HCV replicon luciferase reporter, 48 h; higher = more signal;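 further: huh7 hepatoma cells harbouring a luciferase neomycin HCV replicon reporter; luciferase luminescence as measure of HCV replicon replication; test concentration not given here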
# [13] = target: Left-right determination factor 2 (Homo sapiens) (UniProt O00292); assay: small molecules binding LEFTY2 protein – biochemical, small-molecule microarray, 635 nm fluorescence scan, primary screen (AID 1110); conditions: higher = more signal
# Sequence of Left-right determination factor 2 (Homo sapiens) (O00292 whole entry, looked up): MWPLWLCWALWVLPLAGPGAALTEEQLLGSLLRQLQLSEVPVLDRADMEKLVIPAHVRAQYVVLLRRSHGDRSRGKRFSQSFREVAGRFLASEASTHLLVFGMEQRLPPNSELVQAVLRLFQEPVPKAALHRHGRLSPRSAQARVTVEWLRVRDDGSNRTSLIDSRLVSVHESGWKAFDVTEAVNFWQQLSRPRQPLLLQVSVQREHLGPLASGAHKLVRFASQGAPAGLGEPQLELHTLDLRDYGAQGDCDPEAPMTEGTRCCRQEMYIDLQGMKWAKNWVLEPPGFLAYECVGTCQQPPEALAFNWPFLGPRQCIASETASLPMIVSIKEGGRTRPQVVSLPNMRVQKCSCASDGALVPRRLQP
# [14] = target: Calmodulin-1 (Homo sapiens) (UniProt P0DP23); assay: small molecules binding calmodulin-1 with EGTA – biochemical, small-molecule microarray, Cy5-labelled CALM1, profiling panel (AID 1111); conditions: Cy5-CALM1 binding fluorescence, higher = more signal;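 further: labelled calmodulin applied in Tris saline Tween buffer holding calcium plus EGTA and DTT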
# [15] = target: Calmodulin-1 (Homo sapiens) (UniProt P0DP23); assay: small molecules binding Ca-loaded calmodulin-1 – biochemical, small-molecule microarray, Cy5-labelled CALM1, plus calcium, artefact control for SMM control-protein annotation, profiling panel (AID 1112); conditions: Cy5-CALM1 binding fluorescence, higher = more signal;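 further: score merges spot fluorescence with signal to noise from triplicate slides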
# [16] = probe aWnt5a binding to arrayed compounds – biochemical, biotinylated probe, 635/667 nm fluorescence, primary screen (AID 1113); conditions: small-molecule microarray, higher = more signal;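 further: score merges 667 nm fluorescence intensity with signal-to-noise per printed feature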
# [17] = probe aShh binding to arrayed compounds – biochemical, biotinylated probe, 635/667 nm fluorescence, primary screen (AID 1114); conditions: small-molecule microarray, higher = more signal;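 further: probe is biotin-labelled aShh protein from a stem cell growth factor screen; measures binding of labelled protein to compounds printed on the slide; score merges feature fluorescence at 667 nm with signal-to-noise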
# [18] = probe aNog binding to arrayed compounds – biochemical, biotinylated probe, 635/667 nm fluorescence, primary screen (AID 1115); conditions: small-molecule microarray, higher = more signal;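 further: probe is biotinylated aNog protein used at 0.15 µg/mL for 1 h at 4 C; z-score combines 667 nm fluorescence of each spot with its signal to noise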
# [19] = target: Torsin-1A-interacting protein 1 (Homo sapiens) (UniProt Q5JTV8); assay: compound microarray binding of lysate hLAP1 – cell lysate, small-molecule microarray, COS7 lysate, 635/667 nm fluorescence, primary screen (AID 1116); conditions: 635 nm fluorescence, higher = more signal
# Sequence of Torsin-1A-interacting protein 1 (Homo sapiens) (Q5JTV8 whole entry, looked up): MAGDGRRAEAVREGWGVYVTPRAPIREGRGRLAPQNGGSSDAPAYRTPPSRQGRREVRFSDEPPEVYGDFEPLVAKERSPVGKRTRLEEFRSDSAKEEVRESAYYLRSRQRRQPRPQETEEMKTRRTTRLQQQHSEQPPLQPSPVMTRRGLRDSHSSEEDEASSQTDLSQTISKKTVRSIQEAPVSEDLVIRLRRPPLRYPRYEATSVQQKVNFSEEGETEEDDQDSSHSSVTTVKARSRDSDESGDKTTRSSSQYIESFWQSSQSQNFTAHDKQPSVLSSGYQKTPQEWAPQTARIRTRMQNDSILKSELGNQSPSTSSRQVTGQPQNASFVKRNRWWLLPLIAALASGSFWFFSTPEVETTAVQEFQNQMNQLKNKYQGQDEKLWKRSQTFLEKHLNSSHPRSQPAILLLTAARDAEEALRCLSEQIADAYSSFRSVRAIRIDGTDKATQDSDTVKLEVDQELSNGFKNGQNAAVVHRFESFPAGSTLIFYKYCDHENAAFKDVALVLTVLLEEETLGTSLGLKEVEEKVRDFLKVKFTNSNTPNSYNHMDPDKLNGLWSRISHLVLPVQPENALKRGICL
# [20] = target: Alpha-bungarotoxin (Bungarus multicinctus) (UniProt P60615); assay: compounds binding labelled alpha-BTX control protein – biochemical, small-molecule microarray, Alexa647 label, 635/667 nm fluorescence, artefact control for SMM control protein annotation, profiling panel (AID 1117); conditions: alpha-BTX-A647 binding fluorescence, higher = more signal
# Sequence of Alpha-bungarotoxin (Bungarus multicinctus) (P60615 whole entry, looked up): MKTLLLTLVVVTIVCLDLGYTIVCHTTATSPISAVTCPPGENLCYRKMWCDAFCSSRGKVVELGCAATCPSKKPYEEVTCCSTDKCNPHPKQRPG
Compound,composite z-score [1],composite z-score [2],composite z-score [3],z-score [4],composite z-score [5],composite z-score [6],composite z-score [7],composite z-score [8],composite z-score [9],composite z-score [10],composite z-score [11],z-score [12],composite z-score [13],composite z-score [14],composite z-score [15],composite z-score [16],composite z-score [17],composite z-score [18],composite z-score [19],composite z-score [20]
Cc1ccc(N2C(=O)c3ccccc3[C@@H](C(=O)NC3CC3)[C@@H]2c2ccc(CO)cc2)nc1,1.24,-0.201,0.908,0.942 (inactive),-1.5,-0.968,-1.58,-1.38,-2.23,-0.314,-1.51,-0.312,-3.3,-1.35,-1.25,-0.268,-0.0866,-0.126,-0.13,-1.36
O=C1N[C@@H](Cc2ccccc2)C(=O)N2[C@@H]1C[C@@H](C(=O)O)[C@H]2c1cccc(OCCO)c1,1.56,0.0092,0.18,0.152 (inactive),1.45,1.29,0.334,0.798,1.18,0.806,1.3,2.89,0.941,-0.657,0.465,-0.176,-0.243,-0.199,0.49,1.14
CCC[C@@H]1C[C@@]1(CCC)[C@@H](NS(=O)(=O)c1cccc2cccnc12)c1ccc(Cl)cc1,-0.318,0.916,1.1,0.109 (inactive),0.044,-0.594,-0.484,-0.445,-0.35,1.04,1.23,-1.38,-0.385,0.976,1.28,0.0839,0.426,1.1,0.731,0.6
C[C@H]1NC(=O)[C@@]23C(=O)N[C@@H](Cc4ccccc4)C2[C@H](C)[C@@]2(C)O[C@H]2C3/C=C/C/C=C\CNC(=O)[C@@H]2CCCN2C1=O (stereo not given in full),0.466,-0.192,-0.575,0.856 (inactive),0.861,0.365,0.283,0.891,0.296,0.947,0.209,0.534,0.297,0.339,-0.52,-0.0593,-0.0035,-0.0841,0.159,0.368
COC(=O)[C@@]1(Cc2ccccc2)[C@H]2c3cc(C(=O)N(C)C)n(Cc4ccsc4Br)c3C[C@H]2CN1C(=O)c1ccccc1,-0.0533,0.894,1.17,-1.3 (inactive),1.02,0.439,-0.354,1.12,-0.506,0.669,1.41,-3.07,-0.329,1.79,0.463,0.107,0.342,1.2,0.905,0.626
[N-]=[N+]=NCc1ccccc1[C@@H]1OC(c2ccc(OCCCO)cc2)=N[C@]1(Cc1ccccc1)C(=O)NCC(O)CO (stereo not given in full),0.62,0.914,0.956,0.371 (inactive),0.899,0.0871,-0.519,-1.19,-0.889,0.68,-0.0042,-1.16,-0.559,0.168,0.305,0.262,0.559,1.99,1.95,2.68
COCCOC(=O)N1C(=O)[C@@]2(c3ccccc31)[C@H](c1ccc(O)cc1)N1[C@H](c3ccccc3)[C@H](c3ccccc3)OC(=O)[C@H]1[C@@H]2C(=O)Nc1nc2ccccc2s1,1.39,-0.0358,-0.167,-1.3 (inactive),0.724,1.05,0.252,0.542,0.39,0.0446,1.19,-0.993,0.118,1.29,0.501,-0.0276,0.249,0.0308,1.33,1.87
C=CCOC(=O)[C@H]1[C@@H]2C(=O)O[C@@H](c3ccccc3)[C@@H](c3ccccc3)N2[C@@H](c2ccc(OCCOC(=O)[C@@H]3C[C@@H]4C(=O)N[C@@H](CC(C)C)C(=O)N4[C@@H]3c3ccc(O)cc3)cc2)[C@]12C(=O)Nc1ccccc12,1.58,0.105,0.257,0.426 (inactive),1.26,1.3,0.671,1.3,0.675,-0.233,1.12,-1.47,0.701,2.5,0.137,0.0044,0.14,0.938,1.75,1.6
COC(=O)[C@@]1(Cc2ccccc2)[C@H]2c3cc(C(=O)N4CCCC4)n(Cc4ccc(S(C)(=O)=O)cc4)c3C[C@H]2CN1C(=O)c1ccccc1,0.525,1.52,1.03,-1.18 (inactive),0.387,1.18,0.679,0.94,0.222,1.3,0.97,-2.02,0.711,2.61,1.35,-0.0965,-0.34,-0.232,1.86,0.863
COc1cc(C(O)C2C=CC3C(=O)NC(=O)C3N2Nc2ccccn2)cc(OC)c1OC (stereo not given),1.18,-0.149,0.418,1.53 (inactive),0.12,0.211,0.635,-0.027,0.336,0.791,1.04,-0.178,0.0534,-0.0338,-0.62,-0.128,-0.243,0.416,0.531,-0.0198
